Source: PubChem BioAssay (NCI)
Compounds without any hit were thinned out: in the full panel of roughly 79,000, 15% have a hit. Active and inactive are the calls of the source. No stated cut-off is given here; in the data, active means growth inhibition above about 70%; inactive means the rest.

Columns and labels:
[1] = NCI Yeast Anticancer Drug Screen. Data for the mlh1 strain (AID 171);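 further: 0% = growth of vehicle-treated control cultures of the same strain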; conditions: S. cerevisiae mlh1 strain growth inhibition, hits give high values
Method in brief: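 Test agents were incubated with yeast bearing a defined DNA damage repair or cell cycle control alteration; values are growth inhibition normalised to vehicle-treated cultures.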

[2] = NCI Yeast Anticancer Drug Screen. Data for the sgs1 strain (AID 173);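 further: 0% = growth of vehicle-only control cultures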; conditions: S. cerevisiae sgs1 mutant, hits give high values
Method in brief: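 Strain with an altered DNA repair or cell cycle pathway exposed to compound. Growth then measured. Value = inhibition versus vehicle control.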

[3] = NCI Yeast Anticancer Drug Screen. Data for the mlh1 rad18 strain (AID 175); conditions: S. cerevisiae mlh1 rad18 strain growth inhibition, hits give high values
Method in brief: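 A repair-deficient yeast strain is exposed to test compound, and growth is scored relative to vehicle-treated controls.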

[4] = NCI Yeast Anticancer Drug Screen. Data for the rad18 strain (AID 177); conditions: S. cerevisiae rad18 mutant growth inhibition, hits give high values
Method in brief: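 DNA-repair-defective yeast; compound treatment; growth inhibition scored against vehicle.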

[5] = NCI Yeast Anticancer Drug Screen. Data for the rad52 strain (AID 147);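 further: 0% = growth of vehicle-treated control cultures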; conditions: S. cerevisiae rad52 mutant growth inhibition, hits give high values
Method in brief: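 Growth of repair-deficient yeast cells was compared between compound-treated and vehicle-treated cultures to give percent inhibition.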

[6] = NCI Yeast Anticancer Drug Screen. Data for the wt1 strain (AID 149);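 further: 0% = growth of vehicle-treated wt1 cultures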; conditions: S. cerevisiae wt1 strain (SPY 50644) growth inhibition, hits give high values
Method in brief: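 Yeast wt1 strain exposed to compounds; growth inhibition measured relative to vehicle-treated controls.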

[7] = NCI Yeast Anticancer Drug Screen. Data for the rad50EPP+ strain (AID 151);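 further: 0% = growth of vehicle-treated control cultures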; conditions: S. cerevisiae rad50 mutant strain, hits give high values
Method in brief: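 Measured: growth inhibition of rad50EPP+ yeast. Reference: vehicle-treated controls. Screen uses strains with defined genetic alterations in DNA damage repair or cell cycle control.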

[8] = NCI Yeast Anticancer Drug Screen. Data for the mgt1 strain (AID 153); conditions: S. cerevisiae mgt1 mutant growth inhibition, hits give high values
Method in brief: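 Compounds were applied to mgt1 mutant yeast, and growth was then compared against vehicle-treated control cultures to give percent inhibition.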

[9] = NCI Yeast Anticancer Drug Screen. Data for the rad50 strain (AID 155);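 further: 0% = growth of vehicle-only cultures of the same strain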; conditions: S. cerevisiae rad50 strain growth inhibition, hits give high values
Method in brief: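 Yeast carrying a defined DNA repair defect were exposed to test compounds, and growth was compared with vehicle-treated controls to give percent inhibition.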

[10] = NCI Yeast Anticancer Drug Screen. Data for the mec2-1 strain (AID 157); conditions: S. cerevisiae mec2-1 strain, hits give high values
Method in brief: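 Compounds were applied to mec2-1 yeast cells. Their growth was then compared with that of vehicle-treated cultures to give growth inhibition.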

[11] = NCI Yeast Anticancer Drug Screen. Data for the rad14 strain (AID 159);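 further: 0% = growth of vehicle-treated control cultures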; conditions: S. cerevisiae rad14 strain growth inhibition, hits give high values
Method in brief: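 Yeast cells carrying a defined DNA-repair defect were exposed to compounds, and growth inhibition was calculated relative to vehicle-treated control cultures.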

[12] = NCI Yeast Anticancer Drug Screen. Data for the sgs1 mgt1 strain (AID 161);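 further: 0% = growth of cultures given vehicle only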; conditions: S. cerevisiae sgs1 mgt1 strain, hits give high values
Method in brief: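 Compounds are added to genetically altered yeast, and growth is compared with cultures given vehicle alone to give percent inhibition.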

[13] = NCI Yeast Anticancer Drug Screen. Data for the CLN2oe strain (AID 163);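 further: 0% = growth of vehicle-only control cultures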; conditions: S. cerevisiae CLN2oe strain, hits give high values
Method in brief: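 Cells of an engineered yeast line with disturbed cell-cycle regulation are treated with compound. Inhibition of growth is then calculated relative to the vehicle-treated reference.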

[14] = NCI Yeast Anticancer Drug Screen. Data for the cln2 rad14 strain (AID 165);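 further: 0% = growth equal to vehicle treated cultures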; conditions: S. cerevisiae cln2 rad14 strain, hits give high values
Method in brief: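 Strain: cln2 rad14 yeast, altered in cell cycle control and DNA damage repair. Read-out: growth inhibition vs vehicle.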

[15] = NCI Yeast Anticancer Drug Screen. Data for the bub3 strain (AID 167); conditions: S. cerevisiae bub3 mutant strain, hits give high values
Method in brief: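 Compounds were applied to a genetically altered yeast strain carrying a cell-cycle control defect. Growth inhibition was scored against vehicle-treated controls.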

[16] = NCI Yeast Anticancer Drug Screen. Data for the wt2 strain (AID 169);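 further: 0% = growth of vehicle-treated yeast cultures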; conditions: S. cerevisiae wt2 strain growth inhibition, hits give high values
Method in brief: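 Growth of compound-treated yeast is measured and expressed as inhibition relative to vehicle-only controls.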

[17] = at 5.0 µM (retest, dose inferred, filed as 0.5)
[18] = at 50.0 µM (retest, dose inferred, filed as 5.0)

Measured: growth inhibition

CC1(C)[C@@H]2CC[C@]1(C)[C@H](OC(=O)CSC#N)C2
active: [1]; at 33.0 µM 73% | [1]; at 100.0 µM 98% | [2]; at 33.0 µM 94% | [2]; at 100.0 µM 97% | [3]; [18] 98% | [3]; at 50.0 µM 98.8% | [4]; at 33.0 µM 92% | [4]; at 100.0 µM 96%
inactive: [1]; at 1.2 µM 7% | [1]; at 3.7 µM 9% | [1]; at 11.0 µM 29% | [2]; at 1.2 µM 9% | [2]; at 3.7 µM 23% | [2]; at 11.0 µM 66% | [3]; [17] 9% | [4]; at 1.2 µM 9% | [4]; at 3.7 µM 14% | [4]; at 11.0 µM 28%

CC(=O)Nc1ccc2c(c1)C(=Nc1ccc(C(=O)O)cc1)c1ccccc1-2
inactive: [5]; at 1.2 µM -4% | [5]; at 3.7 µM -2% | [5]; at 11.0 µM 4% | [5]; at 33.0 µM 47% | [6]; at 1.2 µM 1% | [6]; at 3.7 µM 6% | [6]; at 11.0 µM 5% | [6]; at 33.0 µM 13% | [6]; at 100.0 µM 51% | [7]; at 1.2 µM 0% | [7]; at 3.7 µM 7% | [7]; at 11.0 µM 28% | [7]; at 33.0 µM 67% | [8]; at 1.2 µM -2% | [8]; at 3.7 µM -5% | [8]; at 11.0 µM -5% | [8]; at 33.0 µM 3% | [9]; at 1.2 µM -1% | [9]; at 3.7 µM 0% | [9]; [17] 6% | [9]; at 11.0 µM 9% | [9]; at 33.0 µM 47% | [9]; [18] 52% | [10]; at 1.2 µM 1% | [10]; at 3.7 µM 4% | [10]; [17] -3% | [10]; at 11.0 µM 9% | [10]; at 33.0 µM 22% | [10]; [18] 57% | [10]; at 50.0 µM 65.8% | [11]; at 1.2 µM -2% | [11]; at 3.7 µM 1% | [11]; at 11.0 µM 5% | [11]; at 33.0 µM 30% | [12]; [17] -15% | [12]; [18] 6% | [13]; at 1.2 µM 1% | [13]; at 3.7 µM -11% | [13]; at 11.0 µM 3% | [13]; at 33.0 µM 14% | [13]; at 100.0 µM 47% | [14]; [17] -8% | [14]; [18] 8% | [14]; at 50.0 µM 43.9% | [15]; at 1.2 µM -2% | [15]; at 3.7 µM -5% | [15]; [17] -7% | [15]; at 11.0 µM 0% | [15]; at 33.0 µM 11% | [15]; [18] 23% | [15]; at 100.0 µM 50% | [16]; at 1.2 µM -2% | [16]; at 3.7 µM -2% | [16]; at 11.0 µM -2% | [16]; at 33.0 µM 9% | [1]; at 1.2 µM -3% | [1]; at 3.7 µM 1% | [1]; at 11.0 µM 2% | [1]; at 33.0 µM 15% | [3]; [17] -7% | [4]; at 1.2 µM 5% | [4]; at 3.7 µM 15% | [4]; at 11.0 µM 47%
active: [5]; at 100.0 µM 96% | [7]; at 100.0 µM 92% | [8]; at 100.0 µM 91% | [9]; at 50.0 µM 91% | [9]; at 100.0 µM 95% | [10]; at 100.0 µM 78% | [11]; at 100.0 µM 97% | [12]; at 50.0 µM 74% | [15]; at 50.0 µM 91.6% | [16]; at 100.0 µM 93% | [1]; at 100.0 µM 90% | [3]; [18] 73% | [3]; at 50.0 µM 91.1% | [4]; at 33.0 µM 85% | [4]; at 100.0 µM 96%

CCCCN(CCCC)CCSc1ccc(Cl)cc1
inactive: [5]; at 1.2 µM -6% | [5]; at 3.7 µM -13% | [5]; at 11.0 µM -10% | [5]; at 33.0 µM 16% | [6]; at 1.2 µM -1% | [6]; at 3.7 µM 7% | [6]; at 11.0 µM 12% | [6]; at 33.0 µM 31% | [7]; at 1.2 µM -10% | [7]; at 3.7 µM -20% | [7]; at 11.0 µM 13% | [7]; at 33.0 µM 35% | [7]; at 100.0 µM 55% | [8]; at 1.2 µM -4% | [8]; at 3.7 µM -8% | [8]; at 11.0 µM -5% | [8]; at 33.0 µM -5% | [9]; at 1.2 µM -18% | [9]; at 3.7 µM -20% | [9]; [17] 2% | [9]; at 11.0 µM -15% | [9]; at 33.0 µM 28% | [9]; [18] 18% | [10]; at 1.2 µM -5% | [10]; at 3.7 µM -5% | [10]; [17] 3% | [10]; at 11.0 µM -7% | [10]; at 33.0 µM -8% | [10]; [18] 66% | [11]; at 1.2 µM 3% | [11]; at 3.7 µM -5% | [11]; at 11.0 µM 0% | [11]; at 33.0 µM 12% | [12]; [17] 2% | [13]; at 1.2 µM -12% | [13]; at 3.7 µM -12% | [13]; at 11.0 µM -13% | [13]; at 33.0 µM -11% | [13]; at 100.0 µM 59% | [14]; [17] 0% | [14]; [18] 4% | [15]; at 1.2 µM -9% | [15]; at 3.7 µM -5% | [15]; [17] 5% | [15]; at 11.0 µM -7% | [15]; at 33.0 µM 3% | [15]; [18] 43% | [16]; at 1.2 µM -5% | [16]; at 3.7 µM 3% | [16]; at 11.0 µM 13% | [16]; at 33.0 µM 45% | [2]; at 1.2 µM -10% | [2]; at 3.7 µM -7% | [2]; at 11.0 µM 10% | [2]; at 33.0 µM 42% | [4]; at 1.2 µM -8% | [4]; at 3.7 µM -11% | [4]; at 11.0 µM -7% | [4]; at 33.0 µM 2%
active: [5]; at 100.0 µM 95% | [6]; at 100.0 µM 93% | [8]; at 100.0 µM 73% | [9]; at 50.0 µM 87.3% | [9]; at 100.0 µM 96% | [10]; at 50.0 µM 94.7% | [10]; at 100.0 µM 92% | [11]; at 100.0 µM 92% | [12]; [18] 70% | [12]; at 50.0 µM 82.4% | [14]; at 50.0 µM 79.4% | [15]; at 50.0 µM 94.5% | [15]; at 100.0 µM 92% | [16]; at 100.0 µM 97% | [2]; at 100.0 µM 95% | [4]; at 100.0 µM 89%
